Measurements from PubChem BioAssay (NCATS).
Results filed as inconclusive are left out. Unless noted, calls come from the whole dose curve; as a rule, active = well fitted curve in either direction with a large enough effect (not every such curve was filed as active); inconclusive = small, poorly fitted or top-dose-only effect, or another doubt; inactive = flat fitted curve, though single readings scatter.

How the values were obtained:
[1] = AP1 Signaling Pathway (AID 357); conditions: ME-180 AP-1-bla reporter, EGF-induced, beta-lactamase ratio, 5 h; at 17.2 µM (top of the series) unless noted;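 note: ME-180 reporter cells stimulated with EGF at its EC50 level; % is set by controls: 0 for no effect and ±100 for the full control effect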
Summary of the method: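 Titration-series screen for positive or negative modulators of EC50 EGF-induced signaling in ME-180 cells carrying an AP-1-driven beta-lactamase reporter. After 5 hours at 37 degrees Celsius, CCF4 460nm/530nm emission ratio gave %Activity; AC50 values derived.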

[2] = NFAT Signaling Pathway (AID 444); conditions: Jurkat NFAT-bla M1, carbachol, beta-lactamase ratio, 5 h; at 17.2 µM (top of the series) unless noted;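 note: carbachol stimulus at about its EC50 of 1 µM final; % is set by controls: 0 for no effect and ±100 for the full control effect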
Summary of the method: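 Jurkat cells carrying an NFAT-driven β-lactamase reporter and co-transfected muscarinic M1 receptor were treated with compound plus carbachol (1 uM final, an EC50 level) for 5 h at 37 °C. CCF4 loading followed for 1 h at RT; 460/530 nm ratio gave %activity.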

[3] = Stat Signaling Pathway (AID 446); conditions: ME-180 SIE beta-lactamase reporter, IL-6 stimulated, 5 h; at 17.2 µM (top of the series) unless noted;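 note: ME-180 cervical cancer cells given 40 pM IL-6 alongside compound; SIE-controlled beta-lactamase reporter measured as 460/530 nm FRET emission ratio; % is set by controls: 0 for no effect and ±100 for the full control effect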
Summary of the method: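 ME-180 cells carrying a SIE-driven beta-lactamase reporter are stimulated with 40 pM IL-6 for 5 h at 37C in the presence of compound. The 460/530 nm FRET substrate ratio is read after 2.5 h at RT. Data are normalised to 300 pM IL-6 and to 125 nM JAK inhibitor controls.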

[4] = biological target: Glucocorticoid receptor (Homo sapiens) (UniProt P04150); experiment: GR-GFP Redistribution (AID 450;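 active = compounds whose dose series gives a full or clear partial fitted curve of increased nuclear translocation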; note: potency is the fitted concentration of half-maximal effect)
Sequence of Glucocorticoid receptor (Homo sapiens) (P04150 whole entry, looked up): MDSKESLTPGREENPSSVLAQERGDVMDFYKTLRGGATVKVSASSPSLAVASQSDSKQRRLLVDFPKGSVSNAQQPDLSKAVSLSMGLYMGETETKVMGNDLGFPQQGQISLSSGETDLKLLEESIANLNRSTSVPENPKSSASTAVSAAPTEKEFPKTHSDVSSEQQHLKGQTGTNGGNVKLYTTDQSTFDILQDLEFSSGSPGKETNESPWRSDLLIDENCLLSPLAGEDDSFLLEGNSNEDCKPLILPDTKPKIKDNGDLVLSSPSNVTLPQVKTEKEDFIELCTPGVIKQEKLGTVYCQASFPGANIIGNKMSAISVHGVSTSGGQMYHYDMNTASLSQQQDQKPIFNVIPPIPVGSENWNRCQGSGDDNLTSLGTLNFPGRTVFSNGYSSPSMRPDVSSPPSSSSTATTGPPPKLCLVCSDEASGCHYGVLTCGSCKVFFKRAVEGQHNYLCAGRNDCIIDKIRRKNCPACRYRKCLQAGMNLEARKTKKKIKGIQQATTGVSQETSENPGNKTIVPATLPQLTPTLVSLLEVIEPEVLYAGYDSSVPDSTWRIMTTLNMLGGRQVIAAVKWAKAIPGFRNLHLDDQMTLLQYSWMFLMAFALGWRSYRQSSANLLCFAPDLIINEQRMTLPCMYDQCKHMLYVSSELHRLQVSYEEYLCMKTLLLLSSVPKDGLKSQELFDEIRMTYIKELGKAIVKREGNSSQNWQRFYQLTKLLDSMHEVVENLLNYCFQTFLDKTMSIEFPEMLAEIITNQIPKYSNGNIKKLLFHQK

CN1CCc2c(C#N)c(N3CCCCC3)nc(N3CCOCC3)c2C1
inactive: activity change, negative = inhibition [1] 1.28% | activity change, negative = inhibition [2] 20.7% | activity, negative = inhibition [3] 10.9% | Potency [4] > 20.6 µM

CCN(CC)CCN1C(=O)C(O)=C(C(C)=O)C1c1ccc(OC)c(OC)c1 (configuration not stated)
inactive: activity change, negative = inhibition [1] 1.74% | activity change, negative = inhibition [2] 3.09% | activity, negative = inhibition [3] -2.04% | Potency [4] > 20.6 µM

CCCc1cc(NCCN2CCOCC2)n2c(nc3ccccc32)c1C#N
inactive: activity change, negative = inhibition [1] -11.4% | activity change, negative = inhibition [2] 9.42% | activity, negative = inhibition [3] -2.52% | Potency [4] > 20.6 µM

CN1CCN(CCCCC(=O)c2ccccc2)CC1
inactive: activity change, negative = inhibition [1] 16.6% | activity change, negative = inhibition [2] -15.1% | activity, negative = inhibition [3] 9.37% | Potency [4] > 20.6 µM

COc1cc(C2Nc3cccc4cccc(c34)N2)cc(OC)c1OC(C)=O
inactive: activity change, negative = inhibition [1] 19.9% | activity change, negative = inhibition [2] 3.51% | activity, negative = inhibition [3] 9.71% | Potency [4] > 20.6 µM

COCc1n[nH]c(=S)n1-c1cccc2ccccc12
inactive: activity change, negative = inhibition [1] -1.13% | activity change, negative = inhibition [2] 1.36% | activity, negative = inhibition [3] 0.355% | Potency [4] > 20.6 µM

CC(NC(=O)NC(N)=O)(C(F)(F)F)C(F)(F)F
inactive: activity change, negative = inhibition [1] 0.637% | activity change, negative = inhibition [2] -0.043% | activity, negative = inhibition [3] -1.84% | Potency [4] > 20.6 µM

O=c1[nH]c(CN2CCCCC2)nc2c1C1(CCCCC1)Cc1ccccc1-2
inactive: activity change, negative = inhibition [1] 24.9% | activity change, negative = inhibition [2] 4.2% | activity, negative = inhibition [3] -5.46% | Potency [4] > 20.6 µM

Cc1nccn1-c1cc(C(C)C)c(C#N)c2nc3ccccc3n12
inactive: activity change, negative = inhibition [1] 0.38% | activity change, negative = inhibition [2] -0.783% | activity, negative = inhibition [3] -0.277% | Potency [4] > 20.6 µM

COc1cc(C2C(C(=O)c3sc(C)nc3C)=C(O)C(=O)N2CCN(C)C)cc(OC)c1OC (configuration not stated)
inactive: activity change, negative = inhibition [1] -0.396% | activity change, negative = inhibition [2] 1.9% | activity, negative = inhibition [3] 8.27% | Potency [4] > 20.6 µM

CC(C)Cn1cnc2c(c1=O)c1nc3ccccc3nc1n2Cc1ccc2c(c1)OCO2
inactive: activity change, negative = inhibition [1] -7.49% | activity change, negative = inhibition [2] 8.7% | activity, negative = inhibition [3] -6.69% | Potency [4] > 20.6 µM

CCCOc1ccc(C2NC(=O)NC2=O)cc1 (configuration not stated)
inactive: activity change, negative = inhibition [1] 5.97% | activity change, negative = inhibition [2] 9.35% | activity, negative = inhibition [3] -1.78% | Potency [4] > 20.6 µM

O=C(O)CC(NCc1ccco1)C(=O)OCCc1ccccc1 (configuration not stated)
inactive: activity change, negative = inhibition [1] 2.29% | activity change, negative = inhibition [2] 5.37% | activity, negative = inhibition [3] 0.0661% | Potency [4] > 20.6 µM

CC(=O)C1(C)OC(N)=C(C#N)C(c2ccccc2)C1(C#N)C#N (configuration not stated)
inactive: activity change, negative = inhibition [1] 13.9% | activity change, negative = inhibition [2] -28.6% | activity, negative = inhibition [3] -4.54% | Potency [4] > 20.6 µM

Cc1cc(C)n(Cc2ccc(C(=O)NCCC3=CCCCC3)o2)n1
inactive: activity change, negative = inhibition [1] -15.1% | activity change, negative = inhibition [2] -1.94% | activity, negative = inhibition [3] 1.51% | Potency [4] > 20.6 µM

CC1(C)Cc2c(c(-c3ccccc3)nc3[nH][nH]c(=O)c23)CO1
inactive: activity change, negative = inhibition [1] -1.59% | activity change, negative = inhibition [2] -1.86% | activity, negative = inhibition [3] 12.3% | Potency [4] > 20.6 µM

Cc1cc(C)n(Cc2cc(C)c(Cn3nc(C)cc3C)cc2C)n1
inactive: activity change, negative = inhibition [1] 14.4% | activity change, negative = inhibition [2] -3.13% | activity, negative = inhibition [3] -5.55% | Potency [4] > 20.6 µM

CCCOc1ccc(N2C(=O)CC(N(Cc3ccc(S(N)(=O)=O)cc3)C(=O)CC)C2=O)cc1 (configuration not stated)
inactive: activity change, negative = inhibition [1] -6.51% | activity change, negative = inhibition [2] 20.1% | activity, negative = inhibition [3] 11.7% | Potency [4] > 20.6 µM
